Marburg entry inh = qHTS for inhibitors of binding or entry into cells for Marburg Virus; Marburg virus pseudotyped entry inhibition, cell reporter; Potency, µM (titrated, usually from 37.8 µM), for the others: at the highest dose activity change, negative = inhibition, hits mostly inhibitors; actives 1.8% (n = 300,000); calls by dose curve; tested in HEK293 cells
VACV Venus inh = qHTS for Stage-Specific Inhibitors of Vaccinia Orthopoxvirus: Venus Reporter Primary qHTS; Vaccinia virus Venus reporter expression, fluorescence; Potency, µM (series often up to 36.5 µM), inactives show at the highest dose activity change, negative = inhibition, usual class: inhibitors; actives 0.46% (n = 330,000); calls by dose curve; tested in A549 cells; also: nearly all actives have a fitted effect of over 30% in size
LASV entry inh = qHTS for Inhibitors of binding or entry into cells for Lassa Virus | Lassa virus pseudotype entry inhibition, cell reporter | Potency, µM (doses to about 37.9 µM), for inactives: at the top dose activity change, negative = inhibition, actives largely listed as inhibitors | actives 1.2% (n = 300,000); calls by dose curve; tested in HEK293 cells; also: nearly all actives have a fitted effect of over 50% in size
FMDV antiviral = High Throughput Screening for Foot and Mouth Disease Virus Antivirals; AID 1159524, 2015; Potency, µM (series often up to 57.9 µM), inactives show top-dose activity change, negative = inhibition, usual class: inhibitors; actives 1.2% (n = 410,000); FMDV antiviral cell-based qHTS; calls by dose curve; tested in HEK293T cells; also: read-out not given here; nearly all actives have a fitted effect of over 45% in size
VACV mCherry inh = qHTS for Stage-Specific Inhibitors of Vaccinia Orthopoxvirus: mCherry Reporter Primary qHTS. Vaccinia virus mCherry reporter infection, fluorescence. Potency, µM (series often up to 36.5 µM), for inactives: top-dose activity change, negative = inhibition, hits mostly inhibitors. actives 0.63% (n = 310,000); calls by dose curve; tested in A549 cells; also: nearly all actives have a fitted effect of over 35% in size
Sm TGR block = qHTS Assay for the Inhibitors of Schistosoma Mansoni Peroxiredoxins; Schistosoma mansoni thioredoxin glutathione reductase (TGR), Q962Y6; purified TGR, DTNB reduction, TNB absorbance 405 nm; Potency, µM (titrated, usually from 114 µM), for inactives: at the top dose activity change, negative = inhibition, usual class: inhibitors; actives 3% (n = 360,000); AID 485364, 2010; active = well fitted inhibition curve with a large enough effect; inconclusive = small, poorly fitted or top-dose-only effect; inactive = no such curve, though single readings can be large or run the other way; also: nearly all actives have a fitted effect of over 60% in size
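Kinetic colorimetric format: TGR-catalysed, NADPH-driven DTNB reduction monitored via TNB absorbance. Enzyme dispensed at 20 nM; compound exposure 15 min at room temperature before reaction start.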
An asterisk follows results filed as active; [ ] = another dose, or the depositor's remark. Compounds with a hit are over-represented: about 5.4% of the library has one in this group of screens. % is scaled to controls: 0 for no effect and ±100 for the full control effect; potency is read from the fitted curve at half-maximal effect.

How did O=C(Nc1cc(Cl)cc(Cl)c1)c1cccc(OC(F)F)c1 do in these assays?
Marburg entry inh: -11.9%; VACV Venus inh: inconclusive; LASV entry inh: -13.7%; FMDV antiviral: 39.8µM*; VACV mCherry inh: inconclusive; Sm TGR block: 35.8%

What do the screens show for `c1ccc(N2CCN(c3ncnc4c3nc3n4CCCCC3)CC2)cc1`?
VACV Venus inh: inconclusive; LASV entry inh: inconclusive; FMDV antiviral: 10µM*; VACV mCherry inh: inconclusive; Sm TGR block: 1.7%

How did Cc1ccc(CNC(=O)CSc2ncc3c(n2)-c2cc(Cl)ccc2N(C)S3(=O)=O)cc1 do in these assays?
VACV Venus inh: 0.4%; LASV entry inh: -5.9%[46.1 µM]; FMDV antiviral: -19.0%; VACV mCherry inh: -17.2%; Sm TGR block: 2.3%

What do the screens show for `CCCCOc1ccc(C2=NC(c3ccncc3)=Nc3ccc(OCC)cc3N2)cc1`?
Marburg entry inh: inconclusive; VACV Venus inh: 1.9%; LASV entry inh: -23.3%[46.1 µM]; FMDV antiviral: -12.0%; VACV mCherry inh: -11.6%; Sm TGR block: -3.8%

How did CNC(=O)c1ccccc1NC(=O)c1cccc(S(=O)(=O)N2CCC(C)CC2)c1 do in these assays?
Marburg entry inh: inconclusive; VACV Venus inh: inconclusive; LASV entry inh: 22.4µM*; FMDV antiviral: 0.1%; VACV mCherry inh: inactive[1.46 µM]; Sm TGR block: 14.9%

How did CCCC/C(O)=C1\C(=O)CCCC1=NCCc1c(C)[nH]c2ccc(OC)cc12 do in these assays?
Marburg entry inh: 8.91µM*; VACV Venus inh: -2.2%; LASV entry inh: inconclusive; FMDV antiviral: -4.2%; VACV mCherry inh: inconclusive; Sm TGR block: 3.0%

How did COc1ccc([C@]23Cc4cc(OC)c(OC)cc4[C@H](O2)C2=C(CCCC2=O)O3)cc1 do in these assays?
Marburg entry inh: 6.0%[14.2 µM]

Results for COCC(=O)N1c2nc(C(C)C)nn2C2(CCCCC2)[C@@H]2CCCC[C@@H]21 ?
Marburg entry inh: inconclusive; VACV Venus inh: -8.2%; LASV entry inh: 4.7%[46.1 µM]; FMDV antiviral: -11.5%; VACV mCherry inh: -8.6%; Sm TGR block: -0.4%

What do the screens show for `Cc1oc2c(c1C(=O)c1ccccc1)C(=O)C(=O)c1ccccc1-2`?
Marburg entry inh: inconclusive; VACV Venus inh: inconclusive; LASV entry inh: 10µM*; FMDV antiviral: inconclusive; Sm TGR block: inconclusive

How did CCc1ccccc1NC(=O)c1cccc(NC(=O)/C=C/c2ccco2)c1 do in these assays?
Marburg entry inh: -23.9%; VACV Venus inh: -26.1%; LASV entry inh: -7.4%; FMDV antiviral: -13.5%; VACV mCherry inh: -4.0%; Sm TGR block: 20µM*

What do the screens show for `C=C1N(C)c2cc([N+](=O)[O-])c(N)cc2C1(C)C`?
Marburg entry inh: inconclusive; VACV Venus inh: -16.5%; LASV entry inh: -27.9%; FMDV antiviral: inconclusive; VACV mCherry inh: 12.2%; Sm TGR block: 20µM*

Results for O=C(CN(CCc1ccccc1)C(=O)Cn1nnc(-c2cccs2)n1)NCc1ccco1 ?
Marburg entry inh: -7.9%; VACV Venus inh: -1.2%; LASV entry inh: 15.0%; VACV mCherry inh: -5.0%; Sm TGR block: 50.1µM*

How did CCOC(=O)c1c(CSc2nc(C)cc(C)c2C#N)n(C)c2cc(Br)c(OC(C)=O)cc12 do in these assays?
Marburg entry inh: -3.1%; VACV Venus inh: -0.9%; LASV entry inh: inconclusive; FMDV antiviral: inconclusive; VACV mCherry inh: -8.6%; Sm TGR block: 5.2%

Results for O=C(Nc1nc2c(F)cc(F)cc2s1)C1CC(=O)N(Cc2ccco2)C1 (centres undefined) ?
VACV Venus inh: -2.4%; FMDV antiviral: 8.4%; VACV mCherry inh: -3.9%; Sm TGR block: 5.01µM*

Results for CCCc1[nH]nc2c1[C@@H](c1cccc(OC)c1)C(C#N)=C(N)O2 ?
Marburg entry inh: 4.4%

How did Cc1cccc(-n2ncc3c(N4CCCC4)ncnc32)c1 do in these assays?
Marburg entry inh: inconclusive; VACV Venus inh: -7.6%; LASV entry inh: inconclusive; VACV mCherry inh: -17.8%; Sm TGR block: -1.1%

How did O=C(c1ccc(CS(=O)c2ccccc2Cl)o1)N1CCN(c2ccccc2)CC1 (centres undefined) do in these assays?
FMDV antiviral: inconclusive; Sm TGR block: -24.7%

How did O=C(O)C1Cc2ccccc2CN1C(=O)c1ccco1 (centres undefined) do in these assays?
FMDV antiviral: -9.4%; Sm TGR block: inconclusive

What do the screens show for `O=C1CSC(=S)N1N=Cc1ccccc1O`?
Marburg entry inh: -1.4%; VACV Venus inh: 86.6%; LASV entry inh: 1.7%; FMDV antiviral: 9.6%; VACV mCherry inh: 17.0%

What do the screens show for `COc1ccccc1C(=O)N[C@@H]1c2ccccc2C2(CCN(Cc3c(O)cccc3OC)CC2)[C@H]1O`?
VACV Venus inh: inconclusive; FMDV antiviral: inconclusive; VACV mCherry inh: -17.1%

How did Cc1sc2ncnc(N/N=C/c3ccc(O)cc3)c2c1C do in these assays?
Marburg entry inh: inconclusive; VACV Venus inh: -26.2%; LASV entry inh: inconclusive; FMDV antiviral: 5.2%; VACV mCherry inh: inconclusive; Sm TGR block: -7.7%

How did CCN(CC)S(=O)(=O)c1cccc(NC(=O)CN(C)Cc2cccc(OC)c2)c1 do in these assays?
Marburg entry inh: 23.1µM*; VACV Venus inh: -15.8%; LASV entry inh: 11.2µM*; FMDV antiviral: inconclusive; VACV mCherry inh: -10.8%; Sm TGR block: -5.6%

Results for O=C(CN1CCN(Cc2ccccc2)CC1)N/N=C/c1ccccc1F ?
Marburg entry inh: 18.6%[46.1 µM]; VACV Venus inh: -5.3%[7.34 µM]; LASV entry inh: 26.7%; FMDV antiviral: 8.0%; VACV mCherry inh: -0.5%[7.34 µM]; Sm TGR block: 9.0%

What do the screens show for `CC(C)c1ccc(NC(=O)[C@H](NC(=O)[C@@H]2Cc3ccccc3CN2)c2ccccc2)cc1`?
Marburg entry inh: 3.98µM*; VACV Venus inh: -25.8%; LASV entry inh: 0.2%[46.1 µM]; FMDV antiviral: -8.2%; VACV mCherry inh: -3.6%; Sm TGR block: 0.8%

How did COC(=O)c1nn(-c2ccc3c(c2)CCN3C(C)=O)cc1O do in these assays?
Marburg entry inh: inconclusive; LASV entry inh: 2.59µM*; FMDV antiviral: 8.91µM*; Sm TGR block: -0.6%

Results for CCOC(=O)C1=C(O)/C(=C\c2cc(C)n(-c3ccccc3F)c2C)N=C1C ?
Marburg entry inh: inconclusive; VACV Venus inh: 2.0%; LASV entry inh: 7.1%; FMDV antiviral: -0.2%; VACV mCherry inh: -5.3%; Sm TGR block: 25.1µM*

How did CCOC(=O)c1c(C)[nH]c(C(=O)N/N=C/c2ccc(Br)cc2)c1C do in these assays?
Marburg entry inh: 2.82µM*; VACV Venus inh: inconclusive; LASV entry inh: inconclusive; FMDV antiviral: -19.1%; VACV mCherry inh: -27.5%; Sm TGR block: 2.0%

Screens as filed in PubChem.
